Data published in the supplement of paper PMC8728848.
Many of the other results were omitted from the sample, so the strongest signals are more common in it than they were.

What was measured:
Assay in all cases: glycan array binding signal (z-score within array); higher = stronger binding
Conditions in all cases: glycan notation: IUPAC condensed, linker removed
[1] = biological target: GlcA3S(b1-3)Gal(b1-4)GlcNAc(b1-2)Man
Summary of the method: (§1)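 From the Consortium for Functional Glycomics database, 3228 arrays were curated, keeping only those whose protein sequence was available. Binding is given as a within-array Z-score averaged across arrays sharing a protein sequence and across linkers. Negative Z-scores can be read as non-binding.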

[2] = biological target: GlcA3S(b1-3)Gal(b1-4)GlcNAc(b1-3)Gal(b1-4)Glc
Summary of the method: as §1

[3] = biological target: GlcNAc(b1-2)[GlcNAc(b1-4)]Man(a1-3)[GlcNAc(b1-4)][GlcNAc(b1-2)Man(a1-6)]Man(b1-4)GlcNAc(b1-4)GlcNAc
Summary of the method: as §1

[4] = biological target: GlcNAc(b1-3)Gal(b1-4)GlcNAc(b1-3)Gal(b1-4)GlcNAc(b1-2)Man(a1-3)[GlcNAc(b1-3)Gal(b1-4)GlcNAc(b1-3)Gal(b1-4)GlcNAc(b1-2)Man(a1-6)]Man(b1-4)GlcNAc(b1-4)[Fuc(a1-6)]GlcNAc
Summary of the method: as §1

[5] = biological target: GlcNAc(b1-3)Gal(b1-4)GlcNAc(b1-6)[Gal(b1-3)]GalNAc
Summary of the method: as §1

[6] = biological target: GlcNAc(b1-3)Gal(b1-4)GlcNAc(b1-6)[GlcNAc(b1-3)]Gal(b1-4)GlcNAc
Summary of the method: as §1

[7] = biological target: Man(a1-2)Man(a1-2)Man(a1-3)Man
Summary of the method: as §1

[8] = biological target: Man(a1-2)Man(a1-2)Man(a1-6)[Man(a1-3)]Man
Summary of the method: as §1

[9] = biological target: Man(a1-2)Man(a1-3)[Man(a1-2)Man(a1-6)]Man(a1-6)[Man(a1-2)Man(a1-2)Man(a1-3)]Man(b1-4)GlcNAc(b1-4)GlcNAc
Summary of the method: as §1

[10] = biological target: Man(a1-2)Man(a1-6)[Man(a1-3)]Man(a1-6)[Man(a1-2)Man(a1-2)Man(a1-3)]Man
Summary of the method: as §1

[11] = biological target: Man(a1-3)[Man(a1-6)]Man(a1-6)[Man(a1-2)Man(a1-3)]Man(b1-4)GlcNAc(b1-4)GlcNAc
Summary of the method: as §1

[12] = biological target: Neu5Ac(a2-3)Gal(b1-3)GlcNAc(b1-3)GalNAc
Summary of the method: as §1

[13] = biological target: Neu5Ac(a2-3)Gal(b1-3)[GlcNAc(b1-6)]GalNAc
Summary of the method: as §1

[14] = biological target: Neu5Ac(a2-3)Gal(b1-4)GlcNAc(b1-2)Man(a1-3)[Neu5Ac(a2-3)Gal(b1-4)GlcNAc(b1-2)Man(a1-6)]Man(b1-4)GlcNAc(b1-4)[Fuc(a1-6)]GlcNAc
Summary of the method: as §1

[15] = biological target: Neu5Ac(a2-3)Gal(b1-4)GlcNAc(b1-2)[Neu5Ac(a2-3)Gal(b1-4)GlcNAc(b1-4)]Man(a1-3)[GlcNAc(b1-4)][Neu5Ac(a2-3)Gal(b1-4)GlcNAc(b1-2)[Neu5Ac(a2-3)Gal(b1-4)GlcNAc(b1-6)]Man(a1-6)]Man(b1-4)GlcNAc(b1-4)GlcNAc
Summary of the method: as §1

[16] = biological target: Neu5Ac(a2-3)Gal(b1-4)GlcNAc(b1-3)Gal(b1-4)GlcNAc(b1-3)Gal(b1-4)GlcNAc(b1-2)Man(a1-3)[Neu5Ac(a2-3)Gal(b1-4)GlcNAc(b1-3)Gal(b1-4)GlcNAc(b1-3)Gal(b1-4)GlcNAc(b1-2)Man(a1-6)]GalNAc
Summary of the method: as §1

[17] = biological target: Neu5Ac(a2-3)Gal(b1-4)GlcNAc(b1-3)Gal(b1-4)GlcNAc(b1-3)GalNAc
Summary of the method: as §1

[18] = biological target: Neu5Ac(a2-3)Gal(b1-4)GlcNAc(b1-3)GalNAc
Summary of the method: as §1

[19] = biological target: Neu5Ac(a2-3)Gal(b1-4)[Fuc(a1-3)]GlcNAc
Summary of the method: as §1

[20] = biological target: Neu5Ac(a2-3)Gal(b1-4)[Fuc(a1-3)]GlcNAc(b1-3)Gal(b1-4)GlcNAc
Summary of the method: as §1

[21] = biological target: Neu5Ac(a2-3)Gal(b1-4)[Fuc(a1-3)]GlcNAc(b1-6)[Gal(b1-3)]GalNAc
Summary of the method: as §1

[22] = biological target: Neu5Ac(a2-3)Gal(b1-4)[Fuc(a1-3)]GlcNAc(b1-6)[Neu5Ac(a2-3)Gal(b1-3)]GalNAc
Summary of the method: as §1

[23] = biological target: Neu5Ac(a2-3)Gal(b1-4)[Fuc(a1-3)]GlcNAc6S
Summary of the method: as §1

[24] = biological target: Neu5Ac(a2-3)[GalNAc(b1-4)]Gal(b1-4)GlcNAc(b1-3)GalNAc
Summary of the method: as §1

[25] = biological target: Neu5Ac(a2-6)Gal(b1-4)GlcNAc(b1-2)Man(a1-3)Man(b1-4)GlcNAc(b1-4)GlcNAc
Summary of the method: as §1

[26] = biological target: Neu5Ac(a2-6)Gal(b1-4)GlcNAc(b1-2)Man(a1-3)[Gal(b1-4)GlcNAc(b1-2)Man(a1-6)]Man(b1-4)GlcNAc(b1-4)GlcNAc
Summary of the method: as §1

[27] = biological target: Neu5Ac(a2-6)Gal(b1-4)GlcNAc(b1-2)Man(a1-3)[GlcNAc(b1-2)Man(a1-6)]Man(b1-4)GlcNAc(b1-4)GlcNAc
Summary of the method: as §1

[28] = biological target: Neu5Ac(a2-6)Gal(b1-4)GlcNAc(b1-2)Man(a1-6)[GlcNAc(b1-2)Man(a1-3)]Man(b1-4)GlcNAc(b1-4)GlcNAc
Summary of the method: as §1

[29] = biological target: Neu5Ac(a2-6)Gal(b1-4)GlcNAc(b1-3)Gal(b1-4)GlcNAc(b1-3)Gal(b1-4)GlcNAc(b1-2)Man(a1-3)[Neu5Ac(a2-6)Gal(b1-4)GlcNAc(b1-3)Gal(b1-4)GlcNAc(b1-3)Gal(b1-4)GlcNAc(b1-2)Man(a1-6)]GalNAc
Summary of the method: as §1

[30] = biological target: Neu5Ac(a2-8)Neu5Ac(a2-3)[GalNAc(b1-4)]Gal(b1-4)Glc
Summary of the method: as §1

Neu5Gc(a2-3)Gal(b1-4)Glc = biological target: Neu5Gc(a2-3)Gal(b1-4)Glc
Summary of the method: as §1

B1: Actd5 (Actinidia), P84527 (protein)
chain: ISSCNGPCRDLNDCDGQLICIKGKCNDDPQVGTHICRGTTHSHQPGGCKPSGTLTCRGKSYPTYDCSPPVTSSTPAKLTNNDFSEGGDDGGPSECDESYHNNNERIVALSTGWYNGGSRCGKMIRITASNGKSVSAKVVDECDSRHGCDKEHAGQPPCRNNIVDGSNAVWSALGLDKNVGVVDITWSMA
glycan array binding signal (z-score) [1]: -0.597
glycan array binding signal (z-score) [2]: -0.788
glycan array binding signal (z-score) [3]: -0.558
glycan array binding signal (z-score) [4]: 3.06
glycan array binding signal (z-score) [5]: -0.776
glycan array binding signal (z-score) [6]: 0.458
glycan array binding signal (z-score) [7]: 0.687
glycan array binding signal (z-score) [8]: 6.66
glycan array binding signal (z-score) [9]: 4.17
glycan array binding signal (z-score) [10]: 3.42
glycan array binding signal (z-score) [11]: 5.03
glycan array binding signal (z-score) [12]: -0.064
glycan array binding signal (z-score) [13]: -0.32
glycan array binding signal (z-score) [14]: -0.173
glycan array binding signal (z-score) [15]: -0.296
glycan array binding signal (z-score) [16]: 5.66
glycan array binding signal (z-score) [17]: -0.279
glycan array binding signal (z-score) [18]: 0.374
glycan array binding signal (z-score) [19]: -0.42
glycan array binding signal (z-score) [20]: 0.65
glycan array binding signal (z-score) [21]: 1.5
glycan array binding signal (z-score) [22]: -0.33
glycan array binding signal (z-score) [23]: -0.958
glycan array binding signal (z-score) [24]: 0.22
glycan array binding signal (z-score) [25]: -0.071
glycan array binding signal (z-score) [26]: -0.093
glycan array binding signal (z-score) [27]: -0.252
glycan array binding signal (z-score) [28]: -0.496
glycan array binding signal (z-score) [29]: 3.79
glycan array binding signal (z-score) [30]: -0.363
glycan array binding signal (z-score) (Neu5Gc(a2-3)Gal(b1-4)Glc): 0.046
